{"source": "the supplement of paper PMC7765376", "tested_on": "PEO-1", "test": "Excess HSA synergy score (sum over dose matrix of excess over highest single agent) (score (summed % response)); higher = less synergy / more antagonism (negative = synergy)", "conditions": "72 h, read-out: viability/apoptosis luminescence (CellTiter-Glo or Caspase3-Glo / not stated per table)", "key": {"[1]": {"conditions": "matrix design: 6x6, 5-fold dilutions (primary screen)"}, "[2]": {"conditions": "matrix design: 10x10, 9-step dilutions (confirmatory)"}}, "note": "Structures can show the parent of a compound that is named as a salt. The full ranking holds about 1,500 compounds; the median of “Excess HSA synergy score (sum over dose matrix of excess over highest single agent)” is about 43, and the lowest 2% start at about -900. The sample holds the lowest values, similar compounds and a random draw of the others, so the mix is not that of the screen.", "data": [{"smiles": "C/C=C(/C)C(=O)O[C@H]1C(C)=C2[C@H]([C@@H]1OC(=O)CCCCCCC)[C@@](C)(OC(C)=O)C[C@H](OC(=O)CCC)[C@@]1(O)[C@H]2OC(=O)[C@@]1(C)O", "note": "[Thapsigargin] + CC[C@H](NC(=O)[C@H](C)NC)C(=O)N1C[C@@H](O)C[C@H]1Cc1c(-c2[nH]c3cc(F)ccc3c2C[C@@H]2C[C@H](O)CN2C(=O)[C@H](CC)NC(=O)[C@H](C)NC)[nH]c2cc(F)ccc12 [Birinapant]", "values": [{"measurement": "Excess HSA synergy score", "setting": "[1]", "result": -265}, {"measurement": "Excess HSA synergy score", "setting": "[2]", "result": -912}]}, {"smiles": "N=c1c2c(-c3ccccc3)c(-c3ccccc3)n(Cc3ccccc3)c2ncn1[C@H]1CC[C@H](O)CC1", "note": "+ CC[C@H](NC(=O)[C@H](C)NC)C(=O)N1C[C@@H](O)C[C@H]1Cc1c(-c2[nH]c3cc(F)ccc3c2C[C@@H]2C[C@H](O)CN2C(=O)[C@H](CC)NC(=O)[C@H](C)NC)[nH]c2cc(F)ccc12 [Birinapant]", "values": [{"measurement": "Excess HSA synergy score", "setting": "[1]", "result": -361}]}, {"smiles": "CO[C@H]1CC[C@@H](O[C@H]2C[C@H]([C@]3(C)CC[C@]4(C[C@H](O)[C@@H](C)[C@@H]([C@@H](C)/C=C(\\C)C(=O)[C@H](C)C[C@H](C)C(=O)O)O4)O3)O[C@]3(O[C@@H]([C@H]4O[C@@](O)(CO)[C@H](C)C[C@@H]4C)C[C@@H]3C)[C@@H]2C)O[C@@H]1C", "note": "[Nanchangmycin] + CC[C@H](NC(=O)[C@H](C)NC)C(=O)N1C[C@@H](O)C[C@H]1Cc1c(-c2[nH]c3cc(F)ccc3c2C[C@@H]2C[C@H](O)CN2C(=O)[C@H](CC)NC(=O)[C@H](C)NC)[nH]c2cc(F)ccc12 [Birinapant]", "values": [{"measurement": "Excess HSA synergy score", "setting": "[1]", "result": -308}, {"measurement": "Excess HSA synergy score", "setting": "[2]", "result": -1080}]}, {"smiles": "O=C(O)C(=O)CBr", "note": "[3-Bromopyruvate] + CC[C@H](NC(=O)[C@H](C)NC)C(=O)N1C[C@@H](O)C[C@H]1Cc1c(-c2[nH]c3cc(F)ccc3c2C[C@@H]2C[C@H](O)CN2C(=O)[C@H](CC)NC(=O)[C@H](C)NC)[nH]c2cc(F)ccc12 [Birinapant]", "values": [{"measurement": "Excess HSA synergy score", "setting": "[1]", "result": 97.1}]}, {"smiles": "CC[C@@]1([C@@H]2O[C@@H]([C@H]3O[C@@](O)(CO)[C@H](C)C[C@@H]3C)C[C@@H]2C)CC[C@H]([C@]2(C)CC[C@]3(C[C@H](O)[C@@H](C)[C@@H]([C@@H](C)[C@@H](OC)[C@H](C)C(=O)O)O3)O2)O1", "note": "[Monensin sodium salt] + CC[C@H](NC(=O)[C@H](C)NC)C(=O)N1C[C@@H](O)C[C@H]1Cc1c(-c2[nH]c3cc(F)ccc3c2C[C@@H]2C[C@H](O)CN2C(=O)[C@H](CC)NC(=O)[C@H](C)NC)[nH]c2cc(F)ccc12 [Birinapant]", "values": [{"measurement": "Excess HSA synergy score", "setting": "[1]", "result": -104}]}, {"smiles": "CC(C)NC1CCn2c(=O)[nH]c3cccc(c32)C1O", "note": "(stereo not drawn) [Zilpaterol] + CC[C@H](NC(=O)[C@H](C)NC)C(=O)N1C[C@@H](O)C[C@H]1Cc1c(-c2[nH]c3cc(F)ccc3c2C[C@@H]2C[C@H](O)CN2C(=O)[C@H](CC)NC(=O)[C@H](C)NC)[nH]c2cc(F)ccc12 [Birinapant]", "values": [{"measurement": "Excess HSA synergy score", "setting": "[1]", "result": 413}]}, {"smiles": "CCOC(=O)Nc1ccc(NCc2ccc(F)cc2)cc1N", "note": "[Retigabine] + CC[C@H](NC(=O)[C@H](C)NC)C(=O)N1C[C@@H](O)C[C@H]1Cc1c(-c2[nH]c3cc(F)ccc3c2C[C@@H]2C[C@H](O)CN2C(=O)[C@H](CC)NC(=O)[C@H](C)NC)[nH]c2cc(F)ccc12 [Birinapant]", "values": [{"measurement": "Excess HSA synergy score", "setting": "[1]", "result": 64.5}]}, {"smiles": "O=C(N[C@H]1CN2CCC1CC2)c1ccc(Cl)cc1", "note": "+ CC[C@H](NC(=O)[C@H](C)NC)C(=O)N1C[C@@H](O)C[C@H]1Cc1c(-c2[nH]c3cc(F)ccc3c2C[C@@H]2C[C@H](O)CN2C(=O)[C@H](CC)NC(=O)[C@H](C)NC)[nH]c2cc(F)ccc12 [Birinapant]", "values": [{"measurement": "Excess HSA synergy score", "setting": "[1]", "result": 162}]}, {"smiles": "Cc1n[nH]c2ccc(-c3cncc(OC[C@@H](N)Cc4c[nH]c5ccccc45)c3)cc12", "note": "+ CC[C@H](NC(=O)[C@H](C)NC)C(=O)N1C[C@@H](O)C[C@H]1Cc1c(-c2[nH]c3cc(F)ccc3c2C[C@@H]2C[C@H](O)CN2C(=O)[C@H](CC)NC(=O)[C@H](C)NC)[nH]c2cc(F)ccc12 [Birinapant]", "values": [{"measurement": "Excess HSA synergy score", "setting": "[1]", "result": -218}]}, {"smiles": "CC1=C2C[C@H]3[C@@H](CC=C4C[C@@H](O)CC[C@@]43C)[C@@H]2CC[C@]12O[C@@H]1C[C@H](C)CN[C@H]1[C@H]2C", "note": "[Cyclopamine] + CC[C@H](NC(=O)[C@H](C)NC)C(=O)N1C[C@@H](O)C[C@H]1Cc1c(-c2[nH]c3cc(F)ccc3c2C[C@@H]2C[C@H](O)CN2C(=O)[C@H](CC)NC(=O)[C@H](C)NC)[nH]c2cc(F)ccc12 [Birinapant]", "values": [{"measurement": "Excess HSA synergy score", "setting": "[1]", "result": 82.1}]}, {"smiles": "CC1(N2CCC(n3c([C@@H]4CCCNC4)nc4ccccc43)CC2)CCCCCCC1", "note": "+ CC[C@H](NC(=O)[C@H](C)NC)C(=O)N1C[C@@H](O)C[C@H]1Cc1c(-c2[nH]c3cc(F)ccc3c2C[C@@H]2C[C@H](O)CN2C(=O)[C@H](CC)NC(=O)[C@H](C)NC)[nH]c2cc(F)ccc12 [Birinapant]", "values": [{"measurement": "Excess HSA synergy score", "setting": "[1]", "result": 152}]}, {"smiles": "CCNC(=O)C[C@@H]1N=C(c2ccc(Cl)cc2)c2cc(OC)ccc2-n2c(C)nnc21", "note": "+ CC[C@H](NC(=O)[C@H](C)NC)C(=O)N1C[C@@H](O)C[C@H]1Cc1c(-c2[nH]c3cc(F)ccc3c2C[C@@H]2C[C@H](O)CN2C(=O)[C@H](CC)NC(=O)[C@H](C)NC)[nH]c2cc(F)ccc12 [Birinapant]", "values": [{"measurement": "Excess HSA synergy score", "setting": "[1]", "result": -120}]}, {"smiles": "C[C@@]12OC(=O)[C@]1([C@@H](O)[C@@H]1C=CCCC1)NC(=O)[C@@H]2CCCl", "note": "[Marizomib] + CC[C@H](NC(=O)[C@H](C)NC)C(=O)N1C[C@@H](O)C[C@H]1Cc1c(-c2[nH]c3cc(F)ccc3c2C[C@@H]2C[C@H](O)CN2C(=O)[C@H](CC)NC(=O)[C@H](C)NC)[nH]c2cc(F)ccc12 [Birinapant]", "values": [{"measurement": "Excess HSA synergy score", "setting": "[1]", "result": -95.7}]}, {"smiles": "C[C@]12O[C@H](C[C@]1(O)CO)n1c3ccccc3c3c4c(c5c6ccccc6n2c5c31)CNC4=O", "note": "[Lestaurtinib] + CC[C@H](NC(=O)[C@H](C)NC)C(=O)N1C[C@@H](O)C[C@H]1Cc1c(-c2[nH]c3cc(F)ccc3c2C[C@@H]2C[C@H](O)CN2C(=O)[C@H](CC)NC(=O)[C@H](C)NC)[nH]c2cc(F)ccc12 [Birinapant]", "values": [{"measurement": "Excess HSA synergy score", "setting": "[1]", "result": -142}]}, {"smiles": "CC(C)[C@]12O[C@H]1[C@@H]1O[C@]13[C@]1(O[C@H]1C[C@H]1C4=C(CC[C@@]13C)C(=O)OC4)[C@@H]2O", "note": "[Triptolide] + CC[C@H](NC(=O)[C@H](C)NC)C(=O)N1C[C@@H](O)C[C@H]1Cc1c(-c2[nH]c3cc(F)ccc3c2C[C@@H]2C[C@H](O)CN2C(=O)[C@H](CC)NC(=O)[C@H](C)NC)[nH]c2cc(F)ccc12 [Birinapant]", "values": [{"measurement": "Excess HSA synergy score", "setting": "[1]", "result": -151}, {"measurement": "Excess HSA synergy score", "setting": "[2]", "result": -1170}]}, {"smiles": "CC1C=CC=CCCC=CC=CC=CC=CC(OC2OC(C)C(O)C(N)C2O)CC2OC(O)(CC(O)C(O)CCC(O)CC(O)CC(O)CC(=O)OC(C)C(C)C1O)CC(O)C2C(=O)O", "note": "(stereo not drawn) [Nystatin] + CC[C@H](NC(=O)[C@H](C)NC)C(=O)N1C[C@@H](O)C[C@H]1Cc1c(-c2[nH]c3cc(F)ccc3c2C[C@@H]2C[C@H](O)CN2C(=O)[C@H](CC)NC(=O)[C@H](C)NC)[nH]c2cc(F)ccc12 [Birinapant]", "values": [{"measurement": "Excess HSA synergy score", "setting": "[1]", "result": 90.8}]}, {"smiles": "CO/C1=C\\C(C)=C\\[C@@H](C)[C@@H](O)[C@@H](C)C/C(C)=C/C=C/[C@H](OC)[C@@H]([C@@H](C)[C@@H](O)[C@H](C)[C@@]2(O)C[C@@H](O)[C@H](C)[C@@H](C(C)C)O2)OC1=O", "note": "[Bafilomycin A1] + CC[C@H](NC(=O)[C@H](C)NC)C(=O)N1C[C@@H](O)C[C@H]1Cc1c(-c2[nH]c3cc(F)ccc3c2C[C@@H]2C[C@H](O)CN2C(=O)[C@H](CC)NC(=O)[C@H](C)NC)[nH]c2cc(F)ccc12 [Birinapant]", "values": [{"measurement": "Excess HSA synergy score", "setting": "[2]", "result": -1470}]}, {"smiles": "CC[C@@H]1[C@@H](C)O[C@@](O)([C@@H](C)[C@H](O)[C@H](C)[C@H]2OC(=O)/C=C/C=C/[C@H](C)[C@@H]([C@@H](C)[C@@H](O)[C@H](C)[C@@]3(O)C[C@@H](O[C@H]4C[C@H](O)[C@H](O)[C@H](C)O4)[C@H](CC)[C@@H](C)O3)OC(=O)/C=C/C=C/[C@@H]2C)C[C@H]1O[C@H]1C[C@H](O)[C@H](O)[C@H](C)O1", "note": "[Azalomycin-B] + CC[C@H](NC(=O)[C@H](C)NC)C(=O)N1C[C@@H](O)C[C@H]1Cc1c(-c2[nH]c3cc(F)ccc3c2C[C@@H]2C[C@H](O)CN2C(=O)[C@H](CC)NC(=O)[C@H](C)NC)[nH]c2cc(F)ccc12 [Birinapant]", "values": [{"measurement": "Excess HSA synergy score", "setting": "[1]", "result": -24.5}]}, {"smiles": "CC(C)CC(N(C)C)C1(c2ccc(Cl)cc2)CCC1", "note": "(stereo not drawn) [Sibutramine hydrochloride] + CC[C@H](NC(=O)[C@H](C)NC)C(=O)N1C[C@@H](O)C[C@H]1Cc1c(-c2[nH]c3cc(F)ccc3c2C[C@@H]2C[C@H](O)CN2C(=O)[C@H](CC)NC(=O)[C@H](C)NC)[nH]c2cc(F)ccc12 [Birinapant]", "values": [{"measurement": "Excess HSA synergy score", "setting": "[1]", "result": 96.7}]}, {"smiles": "CC(C)c1cccc(C(C)C)c1O", "note": "[Propofol] + CC[C@H](NC(=O)[C@H](C)NC)C(=O)N1C[C@@H](O)C[C@H]1Cc1c(-c2[nH]c3cc(F)ccc3c2C[C@@H]2C[C@H](O)CN2C(=O)[C@H](CC)NC(=O)[C@H](C)NC)[nH]c2cc(F)ccc12 [Birinapant]", "values": [{"measurement": "Excess HSA synergy score", "setting": "[1]", "result": 6.44}]}]}
